From PubChem BioAssay AID504800 (The Scripps Research Institute Molecular Screening Center, 2011)
Some of the results follow. Unmarked numbers belong to inactive results. Activity calls are given as the source filed them.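 Rule for the calls: active = mean activation over replicate wells exceeds the adjusted hit threshold taken from the earlier primary screen (cut at about 20% in these data); inactive = the rest.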

target: cAMP-dependent protein kinase type I-alpha regulatory subunit (Bos taurus) (UniProt P00514); assay: PKAc release from R1A subunit – biochemical, fluorescence polarization, Cy5-IP20, triplicate, confirmation (AID 504800); conditions: PKA-R1A holoenzyme dissociation, at 11.4 µM, hits give high values;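 note: 0% = holoenzyme mix with DMSO only and 100% = cGMP-activated control wells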
Sequence (P00514 whole entry, looked up): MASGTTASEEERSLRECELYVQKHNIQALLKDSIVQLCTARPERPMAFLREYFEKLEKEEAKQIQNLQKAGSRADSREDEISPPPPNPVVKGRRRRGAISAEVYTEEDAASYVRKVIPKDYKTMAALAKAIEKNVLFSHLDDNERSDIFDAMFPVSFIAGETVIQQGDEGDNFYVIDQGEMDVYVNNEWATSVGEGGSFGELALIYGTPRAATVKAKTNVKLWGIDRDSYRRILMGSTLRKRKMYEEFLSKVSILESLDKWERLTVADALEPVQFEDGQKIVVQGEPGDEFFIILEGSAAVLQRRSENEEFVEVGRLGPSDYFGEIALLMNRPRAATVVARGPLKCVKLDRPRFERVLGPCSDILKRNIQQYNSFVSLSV

Row | Structure (SMILES) | activation
1 | Cc1ccc2nc3c(cc(C(=O)NCCc4ccccc4)c(=N)n3CC3CCCO3)c(=O)n2c1 (stereo not given) | 4.46%
2 | CCC(Oc1ccccc1C)C(=O)Nc1ccc(S(=O)(=O)Nc2cc(C)on2)cc1 (stereo not given) | 2.1%
3 | CN(C(=O)CSc1nnc(Nc2ccccc2)s1)C1CCS(=O)(=O)C1 (stereo not given) | 1.24%
4 | CCOc1cc(C(=O)Nc2c(C)ccc3nsnc23)cc(OCC)c1OCC | -1.31%
5 | N#Cc1ccccc1CN1C(=O)S/C(=C/c2cccn2-c2cccc(C(=O)O)c2)C1=O | 26.8% (active)
6 | CCCC(=O)Nc1ncnc2c1ncn2[C@@H]1O[C@@H]2OP(=O)(O)OC[C@H]2[C@H]1OC(=O)CCC | 43.8% (active)
7 | O=C(Nc1ccc2c(c1)[C@@H]1C[C@@H](CC(=O)N3CCCCC3)O[C@@H](CO)[C@@H]1O2)NC1CCCCC1 | 4.17%
8 | COc1ccc(NC(=O)c2ccc(C#CC(C)(C)O)cc2)cc1 | -0.53%
9 | COc1ccc(CNc2nnnn2C)cc1 | 6.31%
10 | COc1ccccc1N1CC(C(=O)Nc2nnc(SCC(=O)NC(C)C)s2)CC1=O (stereo not given) | -1.21%
